Laboratory results as given in the supplement of paper PMC10127200.
Structures can show the parent of a compound that is named as a salt.

Each compound was assayed on OVCAR4 (assay: Euclidean distance of Cell Painting phenotypic profile (signed KS, 77 features) to DMSO centroid (dimensionless distance); 5 or 10 uM (library dependent); higher = stronger phenotypic change vs DMSO (phenoactivity)). Settings: 48 h.
Procedure, shortened: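 Harmony extracted 77 features from 20X confocal images (9 fields/well) of stained cells, scoring each as a signed Kolmogorov-Smirnov statistic against same-plate vehicle wells. The cells, five cancer lines and a healthy fibroblast line, had received library compounds for 48 h at 10 or 5 uM depending on library, with 0.1% DMSO final. Phenoactivity is the Euclidean distance from each plate-position-corrected, correlation-weighted, top-dose replicate-averaged profile to the median vehicle profile.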

| Structure (SMILES) | Euclidean distance |
| --- | --- |
| C/C=C(/C)C(=O)O[C@H]1[C@H](OC(C)=O)[C@@]2(CO)C(CC1(C)C)C1=CCC3[C@@]4(C)CCC(O[C@@H]5O[C@H](C(=O)O)[C@@H](O[C@@H]6O[C@H](CO)[C@@H](O)[C@H](O)[C@H]6O)[C@H](O)[C@H]5O[C@@H]5O[C@H](CO)[C@@H](O)[C@H](O)[C@H]5O)[C@](C)(CO)C4CC[C@@]3(C)[C@]1(C)C[C@H]2O.C/C=C(\C)C(=O)O[C@H]1[C@H](OC(C)=O)[C@@]2(CO)C(CC1(C)C)C1=CCC3[C@@]4(C)CCC(O[C@@H]5O[C@H](C(=O)O)[C@@H](O[C@@H]6O[C@H](CO)[C@@H](O)[C@H](O)[C@H]6O)[C@H](O)[C@H]5O[C@@H]5O[C@H](CO)[C@@H](O)[C@H](O)[C@H]5O)[C@](C)(CO)C4CC[C@@]3(C)[C@]1(C)C[C@H]2O (stereo partly specified) [Escin] | 1.24 |
| OC(CNCC(O)C1CCc2cc(F)ccc2O1)C1CCc2cc(F)ccc2O1 (stereo unspecified) [Nebivolol] | 1.58 |
| COc1ccc(C[C@H](NC(=O)[C@H](C)NC(=O)CN2CCOCC2)C(=O)N[C@@H](Cc2ccccc2)C(=O)[C@@]2(C)CO2)cc1 | 6.2 |
| CC(C)N(CCCNC(=O)Nc1ccc(C(C)(C)C)cc1)C[C@H]1O[C@@H](n2ccc3c(N)ncnc32)[C@H](O)[C@@H]1O | 0.755 |
| O=C(Nc1ncc(SCCN2CCCC2)s1)[C@]1(c2ccc(S(=O)(=O)C3CC3)cc2)C[C@H]1C1CCCCC1 | 1.44 |
| CCOC(=O)CC(=O)N1CCSC1COc1ccccc1OC (stereo unspecified) [Moguisteine] | 1.01 |
| COc1cc(N2CCC(N3CCN(C)CC3)CC2)ccc1Nc1ncc(Cl)c(Nc2ccccc2P(C)(C)=O)n1 | 1.74 |
| CC(C)c1cc(C(C)C)c(CC(=O)NS(=O)(=O)Oc2c(C(C)C)cccc2C(C)C)c(C(C)C)c1 [Avasimibe] | 0.819 |
| C#Cc1cccc(Nc2ncnc3cc(OCCOC)c(OCCO)cc23)c1 | 2.03 |
| CC1(C)S[C@@H]2[C@H](NC(=O)C(c3ccccc3)S(=O)(=O)O)C(=O)N2[C@H]1C(=O)O (stereo partly specified) [Sulbenicillin Sodium] | 1.09 |
| COc1cc2/c(=N/c3ccc(Br)cc3F)nc[nH]c2cc1OCC1CCN(C)CC1 [Vandetanib (ZD6474)] | 2.94 |
| Cc1ccc(NC(=O)c2cccc(C(C)(C)C#N)c2)cc1Nc1ccc2ncn(C)c(=O)c2c1 | 0.804 |
| C[C@]12CC[C@@H]3c4ccc(O)cc4C[C@@H](CCCCCCCCC[S+]([O-])CCCC(F)(F)C(F)(F)F)[C@H]3[C@@H]1CC[C@@H]2O (stereo partly specified) [Fulvestrant] | 1.56 |
| CC[C@H](Nc1ncnc2[nH]cnc12)c1nc2cccc(F)c2c(=O)n1-c1ccccc1 [CAL-101 (Idelalisib. GS-1101)] | 1.56 |
| CCN1CCN(Cc2ccc(Nc3ncc(F)c(-c4cc(F)c5nc(C)n(C(C)C)c5c4)n3)nc2)CC1 [Abemaciclib] | 3.89 |
| O=c1c(-n2ccnn2)c[nH]n1-c1cc(N2CCOCC2)ncn1 [Molidustat (BAY 85-3934)] | 1.19 |
| O=c1ccn([C@@H]2O[C@H](CO)[C@@H](O)[C@H]2O)c(=O)[nH]1 [Uridine] | 0.863 |
| CN1CCN(C2=Nc3cc(Cl)ccc3Nc3ccccc32)CC1 [Clozapine] | 1.34 |
| C[C@@H]1COCCN1c1cc(C2([S@](C)(=N)=O)CC2)nc(-c2cc[nH]c3nccc2-3)n1 | 2.88 |
| CCCC(=O)O[C@]1(C(=O)COC(C)=O)CC[C@H]2[C@@H]3C[C@H](F)C4=CC(=O)C=C[C@]4(C)[C@@]3(F)[C@@H](O)C[C@@]21C [Difluprednate] | 1.82 |
| CCCNCC(O)COc1ccccc1C(=O)CCc1ccccc1 (stereo unspecified) [Propafenone HCl] | 1.26 |
| CN1CCN(CC/C=C2/c3ccccc3Sc3ccc(S(=O)(=O)N(C)C)cc32)CC1 [Thiothixene] | 2.03 |
| Cc1cn(-c2cc(NC(=O)c3ccc(C)c(Nc4nccc(-c5cccnc5)n4)c3)cc(C(F)(F)F)c2)cn1 [Nilotinib (AMN-107)] | 1.8 |
| COc1ccc(-c2cc3c(C)nc(N)nc3n([C@H]3CC[C@H](OCCO)CC3)c2=O)cn1 | 3.03 |
| C[C@]1(COc2ccc(N3CCC(Oc4ccc(OC(F)(F)F)cc4)CC3)cc2)Cn2cc([N+](=O)[O-])nc2O1 [Delamanid] | 0.969 |
| Cc1cc2c(cc1CC(=O)c1sccc1S(=O)(=O)Nc1onc(C)c1Cl)OCO2 [Sitaxentan sodium] | 1.46 |
